The panel holds about 83,000 compounds, 20% with a hit somewhere; the sample as a whole holds those more often.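 For each line, cells grew in 96-well plates with the test compound present at a single concentration for 48 hours.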 Values without a mark were called inactive. Activity calls are given as the source filed them. How the source made its calls: active means growth percent below 10; inactive means the rest.
What follows are compounds tested on MDA-MB-468 breast (assay: NCI-60 one-dose screen, 48 h (100 = growth as untreated, 0 = no growth, -100 = all killed)). Conditions: 10 µM unless noted.

Compound	growth
Cc1cc(=O)oc2cc(OC(=O)CN3CCN(C)CC3)ccc12	101%
C=C[C@@H]1C[C@H](O)Cc2c(C)cc(C)cc2N1	91.9%
O=C1c2ccccc2C(=O)N1/N=C/c1ccc2c(c1)OCO2	103%
Cn1c(=O)c2[nH]c(CCCCC(=O)O)nc2n(C)c1=O	121%
O=C1c2cccnc2-c2nccc3c2c1nc1cc(Br)ccc13	-54.6% (active)
O=C1Nc2ccccc2C12CC(c1ccccc1)=NN2 (centres undefined)	66.4%
O=C1c2ccccc2C(=O)c2c(NCCN=Cc3c(O)ccc4ccccc34)cccc21	84.5%
N#Cc1nc(-c2ccccc2)oc1S(=O)(=O)N1CCN(c2ccc(F)cc2)CC1	44.8%
CC(=O)OC[C@]1(C)C=C2C(=O)[C@](C)(O)C3(CC3)C(C)=C2[C@H]1OC(C)=O	21.6%
COc1ccc(C/C(C)=C(/c2ccc(OCCN3CCCC3)cc2)c2ccc(OC(=O)NCc3ccccc3)cc2)cc1	78.9%
C=C1CC[C@@H]2[C@](C)(COC(C)=O)[C@H](OC(C)=O)CC[C@@]2(C)[C@@H]1CC(Nc1ccc(S(=O)(=O)Nc2cc(C)on2)cc1)C1=CCOC1=O (some centres undefined)	3.23% (active)
O=C(CN1CCOCC1)Nc1ccc(-c2nc3ccccc3s2)cc1	-6.69% (active)
O=C1Nc2ccc(Br)cc2/C1=N\N=C/c1cn(Cc2ccccc2)c2ccccc12	-43% (active)
Nc1ccc(/C=N/Nc2ccnc3c(O)cccc23)c2cccnc12	73.6%
